Assay results as given in PubChem BioAssay (Tox21).
Inconclusive results are not listed. A call without a number means that no potency is given here. Calls of active or inactive are those of the source. Calls follow the shape of the dose curve; as a rule, active = well fitted activation curve with a large enough effect in the repeat runs; inconclusive = weak or mixed curves; inactive = flat fitted curve, though single readings scatter.
Potency is read from the fitted curve at half-maximal effect.

Assay: A CellTox Green Cytotoxicity Assay to monitor cytotoxicity in HEK293 cells - 32 hour (AID 1224881); also: nearly all actives have a fitted effect of over 40% in size
Conditions: CellTox Green fluorescence; series mostly up to 76.8 µM
Source text: National Center for Advancing Translational Sciences [NCATS]
NIH Chemical Genomics Center [NCGC]
U.S. Environmental Protection Agency [EPA]
National Institutes of Environmental Health Sciences [NIEHS]
National Toxicology Program [NTP]
Cell-based models are critical for drug discovery. Determining the natural cytotoxic effects resulting from test compounds is an essential research activity. A CellTox Green Cytotoxicity Assay to monitor cytotoxicity in real time of continues cell culture during 40 hours of the compound treatment was used to screen Tox21 10K library compounds in Hek293 cells. CellTox Green Cytotoxicity Assay is a nonlytic, homogeneous, biofluorescent method to measure cytotoxicity in cell culture after experimental manipulation. The assay system uses a proprietary asymmetric cyanine dye that is excluded from viable cells but preferentially stains the dead cell's DNA. […] Viable cells produce no appreciable increases in fluorescence. Therefore, the fluorescence signal produced by the binding interaction with dead cell DNA is proportional to cytotoxicity.
The mixture of Hek293 cell suspension and reagents were dispensed at 600cells/6 ul/well in 1536-well tissue culture treated black solid bottom plates using a Multidrop dispenser. After the assay plates were incubated at a 37 C/5% CO2 incubator for 5 hours, 23 nL of compounds dissolved in DMSO, positive and negative controls was transferred to the assay plate by a pintool work station. The plates were incubated at 37 C for 40 hours. The fluorescence intensity were measured at 0h, 8h, 16h, 24h, 32h and 40h time points using ViewLux plate reader during compound treatment.
With `COc1cc(NC(C)CCCN)c2ncccc2c1` (stereo not given) the Potency was “inactive”.
With `Cc1ccc2nc(N)[nH]c(=O)c2c1Sc1ccncc1` the Potency was “inactive”.
In the case of `CN1C(CSCC(F)(F)F)Nc2cc(Cl)c(S(N)(=O)=O)cc2S1(=O)=O` (stereo not given), the Potency is reported as “inactive”.
In the case of `Cc1cn([C@H]2C[C@H](F)[C@@H](CO)O2)c(=O)[nH]c1=O`, the Potency is reported as “inactive”.
For `CC(C)N(C)C`, the Potency was “inactive”.
In the case of `CCCCCCCCCCCSCC(=O)O`, the Potency is reported as “inactive”.
In the case of `Nc1nc2ccc(OC(F)(F)F)cc2s1`, the Potency is reported as “inactive”.
For `Nc1cccc2c(N)cccc12`, the Potency was “inactive”.
For `CC1=C2[C@@H]([C@H](C)CC[C@H]2/C=C(\C)C(=O)O)[C@H](O)C1`, the Potency was “inactive”.
With `CC(C)CC(O)CC(C)C` the Potency was “inactive”.
For `Cc1ccc(Nc2c(F)cccc2Cl)c(CC(=O)O)c1`, the Potency was “inactive”.
For `CC(C)(C(=O)c1cccnc1)c1cccnc1`, the Potency was “inactive”.
With `CCOc1ncc(F)c(=O)[nH]1` the Potency was “inactive”.
With `CC(C)(C)S` the Potency was “inactive”.
For `CC(C)Cc1ccc(CC(=O)O)cc1`, the Potency was 10.7 µM (active).
In the case of `CC1=CC[C@@]23C[C@@H]1C(C)(C)[C@@H]2CC[C@H]3C`, the Potency is reported as “inactive”.
With `CC(=O)OC(C)C[N+](C)(C)C` (stereo not given) the Potency was “inactive”.
With `CC[C@H]1OC(=O)[C@H](C)[C@@H](O[C@H]2C[C@@](C)(OC)[C@@H](O)[C@H](C)O2)[C@H](C)[C@@H](O[C@@H]2O[C@H](C)C[C@H](N(C)C)[C@H]2O)[C@](C)(O)C[C@@H](C)C(=O)[C@H](C)[C@@H](O)[C@]1(C)O` the Potency was “inactive”.
With `CCNc1nc(N)nc(Cl)n1` the Potency was “inactive”.
For `CC(C)C(=O)OCCOc1ccccc1`, the Potency was “inactive”.
With `O=NN(CCCl)C(=O)NCCCl` the Potency was “inactive”.
With `O=C1[C@@H]2[C@H]3CC[C@H](C3)[C@@H]2C(=O)N1CCCCN1CCN(c2ncccn2)CC1` the Potency was “inactive”.
For `CCCCCCCC(=O)OCCCCCC`, the Potency was “inactive”.
In the case of `CCCCCCCCCCCC(=O)OCC(O)CO` (stereo not given), the Potency is reported as “inactive”.
For `Cc1cc([N+](=O)[O-])ccc1N`, the Potency was “inactive”.
With `Cc1ccc(Cl)cc1N` the Potency was “inactive”.
In the case of `COc1ccc(-c2cc(C(F)F)nn2-c2ccc(S(N)(=O)=O)cc2)cc1F`, the Potency is reported as “inactive”.
In the case of `CCCCCCC(O)CCCCCCCCCCC(=O)OC` (stereo not given), the Potency is reported as “inactive”.
With `CCCCCCCC/C=C/C(=O)O` the Potency was “inactive”.
With `CCCCCCC(O)CCOC(C)=O` (stereo not given) the Potency was “inactive”.
In the case of `O=[N+]([O-])c1ccc2ncccc2c1`, the Potency is reported as “inactive”.
For `CC(C)(O)CCc1ccccc1`, the Potency was “inactive”.
For `O=[N+]([O-])C1(Br)COCOC1`, the Potency was 54.9 µM (active).
For `CCN(Cc1cccc(S(=O)(=O)O)c1)c1ccc(C(=C2C=CC(=[N+](CC)Cc3cccc(S(=O)(=O)O)c3)C=C2)c2ccc(O)cc2S(=O)(=O)[O-])cc1`, the Potency was “inactive”.
With `CCN(CC)c1ccc(C(=C2C=CC(=[N+](CC)CC)C=C2)c2ccc(S(=O)(=O)O)cc2S(=O)(=O)[O-])cc1` the Potency was “inactive”.
With `CCN(CC)C(=O)/C(C#N)=C/c1cc(O)c(O)c([N+](=O)[O-])c1` the Potency was “inactive”.
In the case of `CNS(=O)(=O)c1cc(C(=O)N2CCC(CCN3C4CCC3CC(n3c(C)nc5ccccc53)C4)(c3cccc(F)c3)CC2)c(Cl)cc1F` (stereo not given), the Potency is reported as “inactive”.
With `COc1ccc(N)c([N+](=O)[O-])c1` the Potency was “inactive”.
For `CCCCCCCCCCCCCCCCCC(=O)OCC(CC)CCCC` (stereo not given), the Potency was “inactive”.
With `CC(C)C(O)C(C)(C)CO` (stereo not given) the Potency was “inactive”.
